T cruzi growth-1: inhibitors of T. cruzi proliferation; T. cruzi beta-gal in NIH3T3, GalScreen luminescence, 90 h; inhibition, % at 8.34 µM; 77,000 tested, 5.9% active;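 active = mean inhibition above about 93%, with at least 55% of replicates each passing it, limit read from the data, passing the limit was not always enough; inconclusive = only one of those two conditions holds; inactive = neither condition holds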
C diff HTS: C. difficile growth inhibition; Clostridium difficile clinical isolate growth, OD600, 24 h; stronger effect = lower value; growth activity, negative = inhibition, % at 16 µg/mL (by protocol); 86,000 tested, 0.25% active;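 active = mean growth activity at or below -80% and every replicate also at or below -80%; inconclusive = mean at or below -80% but some replicate above -80%; inactive = mean growth activity above -80%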
Pf Dd2 growth: inhibitors of Plasmodium falciparum Dd2 growth; P. falciparum Dd2 growth, SYBR Green, 72 h; stronger effect = lower value; activity change, % at 10 µM; 94,000 tested, 2.3% active; in the data active = activity change below about -80%; inconclusive = no clear call, values can overlap the other calls
T cruzi growth-2: inhibitors of T. cruzi proliferation; shares compounds with T cruzi growth-1; T. cruzi beta-gal in NIH3T3, GalScreen luminescence, 90 h; inhibition, % at 8.35 µM; 5,600 tested, 72% active; AID 651739;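 active = mean replicate inhibition above about 95% and at least 55% of replicates individually reaching it, limit read from the data; inconclusive = only one of the two criteria is met; inactive = neither criterion is met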
T cruzi growth-3: Trypanosoma cruzi proliferation inhibition. shares compounds with T cruzi growth-1. T. cruzi beta-gal in NIH3T3, GalScreen luminescence, 90 h. inhibition, % at 2.09 µM. 5,600 tested, 21% active;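 active = mean inhibition above about 95%, with at least 55% of replicates also reaching it, limit read from the data; inconclusive = meets just one of the two conditions; inactive = meets neither condition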
NIH3T3 tox: NIH/3T3 (mouse) viability loss; shares compounds with T cruzi growth-1; NIH/3T3 viability, CellTiter-Glo ATP luminescence, 90 h; cytotoxicity (signal decrease), % at 8.35 µM; 5,600 tested, 14% active;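 active = mean signal decrease across replicates above about 35% based on untreated-well scatter, with enough replicates individually passing, limit read from the data; inconclusive = no rule stated though some were filed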
NIH3T3 tox 2: NIH/3T3 (mouse) viability loss; AID 651744; NIH/3T3 viability, CellTiter-Glo ATP luminescence, 90 h; shares compounds with T cruzi growth-1; inhibition, % at 24.9 µM; 5,600 tested, 56% active;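 active = mean loss of cell viability signal at or above a set limit, and enough replicates individually reaching it; inconclusive = meets only the mean limit or only the replicate share; inactive = meets neither condition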
A number is an active result; – = inactive; ? = inconclusive; · = not tested or not shown. Most compounds without a hit are left out; they make up all but 6.7% or so of the library.

SMILES	T cruzi growth-1	C diff HTS	Pf Dd2 growth	T cruzi growth-2	T cruzi growth-3	NIH3T3 tox	NIH3T3 tox 2
C[C@@H]1CN([C@@H](C)CO)S(=O)(=O)c2ccc(C#CC(C)(C)O)cc2O[C@@H]1CN(C)Cc1ccc(-c2ccccc2)cc1	121.0	–	–	–	115.3	–	103.4
Cc1ccc(S(=O)(=O)N(C)C[C@@H]2Oc3cc(Br)ccc3S(=O)(=O)N([C@@H](C)CO)C[C@H]2C)cc1	·	–	–	·	·	·	·
C/C=C/c1cnc2c(c1)C(=O)N([C@H](C)CO)C[C@@H](C)[C@@H](CN(C)C(=O)C1CC1)O2	–	–	–	·	·	·	·
CO[C@H]1CN(C)C(=O)c2cc(NC(=O)c3nc4ccccc4s3)ccc2OC[C@H](C)N(Cc2ccncc2)C[C@@H]1C	100.1	–	·	98.0	–	–	41.6
Cc1ccc(S(=O)(=O)NCC[C@H]2CC[C@@H](NC(=O)c3cnccn3)[C@H](CO)O2)cc1	–	·	–	·	·	·	·
C[C@H](CO)N1C[C@H](C)[C@H](CN(C)C(=O)Nc2ccc(N3CCCCC3)cc2)OCc2cnnn2CCCC1=O	–	–	–	·	·	·	·
C[C@H](CO)N1C[C@H](C)[C@@H](CN(C)C(=O)C2CCCCC2)OCCCC[C@H](C)Oc2ccc(NC(=O)CCC(F)(F)F)cc2C1=O	–	–	–	·	·	·	·
C[C@H]1CCCCO[C@@H](CN(C)Cc2ccc(C(=O)O)cc2)[C@@H](C)CN([C@@H](C)CO)C(=O)c2cc(NC(=O)Nc3cccc4ccccc34)ccc2O1	–	–	–	·	·	·	·
CO[C@H]1CN(C)C(=O)c2cc(NS(C)(=O)=O)ccc2OC[C@H](C)N(C)C[C@H]1C	–	·	–	·	·	·	·
CO[C@@H]1CN(C)C(=O)c2cc(NC(=O)Nc3cccc(F)c3)ccc2OC[C@H](C)N(C(=O)Nc2c(C)noc2C)C[C@@H]1C	–	·	–	·	·	·	·
C[C@@H]1CN([C@H](C)CO)C(=O)Cc2cc(NC(=O)c3ccncc3)ccc2O[C@H]1CN(C)Cc1ccc(C(F)(F)F)cc1	105.8	–	–	103.8	–	–	63.3
CC(C)NC(=O)Nc1ccc2c(c1)C(=O)N([C@@H](C)CO)C[C@H](C)[C@@H](CN(C)S(=O)(=O)c1ccc(Cl)cc1)OCCCC[C@H](C)O2	–	–	–	·	·	·	·
C[C@@H]1CN([C@H](C)CO)C(=O)c2cc(NS(=O)(=O)c3ccc(Cl)cc3)ccc2O[C@@H]1CN(C)Cc1ccc(C(=O)Nc2ccccc2N)cc1	?	–	–	–	–	–	46
O=C(C[C@H]1CC[C@H](NC(=O)Nc2cc(F)ccc2F)[C@@H](CO)O1)NCCCN1CCOCC1	·	–	–	·	·	·	·
CCCC#Cc1ccc2c(c1)O[C@H](CN(C)S(C)(=O)=O)[C@@H](C)CN([C@H](C)CO)S2(=O)=O	–	–	–	·	·	·	·
CCCC#Cc1ccc([C@H]2[C@H]3CN(S(=O)(=O)c4ccccc4F)CCCCN3[C@H]2CO)cc1	?	–	–	111	–	–	105
CN1c2ccc(-c3cccc(F)c3)cc2[C@@H]2[C@@H](CCN2C(=O)C2CCOCC2)[C@@H]1CO	–	–	–	·	·	·	·
CC(C)CC#Cc1ccc2c(c1)O[C@@H](CN(C)C(=O)C1CCOCC1)[C@@H](C)CN([C@H](C)CO)S2(=O)=O	–	–	–	·	·	·	·
COCC#Cc1cnc2c(c1)C(=O)N([C@@H](C)CO)C[C@H](C)[C@@H](CN(C)C(=O)c1cccnc1)O2	–	–	–	·	·	·	·
COc1ccc(NC(=O)N(C)C[C@H]2Oc3ccc(NC(=O)CCCCCC(=O)Nc4ccccc4N)cc3C(=O)N([C@@H](C)CO)C[C@@H]2C)cc1	·	–	–	·	·	·	·
CCC(=O)N(C)C[C@@H]1Oc2cc(C#CC3CCCCC3)ccc2S(=O)(=O)N([C@H](C)CO)C[C@@H]1C	110.1	–	–	95.4	–	–	104.5
O=C(c1ccc(F)cc1)N1CCCCN2[C@@H](CO)[C@@H](c3ccc(C#CC4(O)CCCC4)cc3)[C@@H]2C1	?	–	–	–	–	–	–
COc1cccc(NC(=O)N(C)C[C@H]2Oc3cc(-c4ccccc4OC)ccc3S(=O)(=O)N([C@H](C)CO)C[C@H]2C)c1	·	–	–	·	·	·	·
C[C@@H]1CN([C@@H](C)CO)S(=O)(=O)c2ccc(Br)cc2O[C@H]1CN(C)S(=O)(=O)c1ccc(F)cc1	100.4	–	–	105.9	–	–	77.7
C[C@@H]1CCCCO[C@@H](CN(C)C)[C@@H](C)CN([C@H](C)CO)C(=O)c2cc(NC(=O)Nc3ccc(F)cc3)ccc2O1	–	–	–	·	·	·	·
SMILES	T cruzi growth-1	C diff HTS	Pf Dd2 growth	T cruzi growth-2	T cruzi growth-3	NIH3T3 tox	NIH3T3 tox 2
Cc1noc(C)c1NC(=O)N(C)C[C@H]1Oc2ccc(NS(=O)(=O)c3ccc(F)cc3)cc2C(=O)N([C@H](C)CO)C[C@H]1C	–	–	–	·	·	·	·
C[C@H](CO)N1C[C@H](C)[C@@H](CN(C)Cc2ccccc2)OCCCC[C@H](C)Oc2ccc(NC(=O)Nc3ccc(C(F)(F)F)cc3)cc2C1=O	–	–	–	·	·	·	·
CCCC#Cc1ccc([C@H]2[C@@H](CO)N3CCCCN(Cc4ccncc4)C[C@@H]23)cc1	114.7	–	–	100.8	–	?	70.8
C[C@@H]1CCCCO[C@@H](CN(C)Cc2ccncc2)[C@H](C)CN([C@H](C)CO)C(=O)c2cc(NC(=O)Nc3ccc(C(F)(F)F)cc3)ccc2O1	–	–	–	·	·	·	·
O=C(C[C@H]1CC[C@H]2[C@@H](COC[C@@H](O)CN2C(=O)Nc2ccc(Cl)c(Cl)c2)O1)NCc1ccc(Cl)cc1	–	–	–	·	·	·	·
C[C@@H]1CN([C@@H](C)CO)C(=O)c2cc(NC(=O)Nc3ccc(C(F)(F)F)cc3)ccc2O[C@@H](C)CCCCO[C@@H]1CN(C)Cc1ccc(C(F)(F)F)cc1	95	–	–	102	105	–	–
O=C(C[C@H]1C[C@H]2c3cc(NC(=O)Nc4ccc(C(F)(F)F)cc4)ccc3O[C@H]2[C@@H](CO)O1)NCc1ccc(Cl)cc1	–	·	–	·	·	·	·
O=C(C1CC1)N1CCCCN2[C@H](CO)[C@H](c3ccc(-c4cccc(F)c4)cc3)[C@@H]2C1	?	–	–	105	–	–	?
CCCC#Cc1ccc2c(c1)O[C@H](CN(C)C(=O)C1CCC1)[C@@H](C)CN([C@@H](C)CO)S2(=O)=O	108	–	–	102	–	–	39
C[C@@H]1CCCCO[C@@H](CN(C)C(=O)Nc2ccc(C(F)(F)F)cc2)[C@H](C)CN([C@H](C)CO)C(=O)c2cc(NC(=O)Nc3ccccc3)ccc2O1	·	–	–	·	·	·	·
CCCC(=O)N1CC2(CN[C@@H](CO)c3c2c2ccc(OC)cc2n3C)C1	·	–	–	·	·	·	·
C[C@@H]1CCCCO[C@@H](CN(C)Cc2ccncc2)[C@H](C)CN([C@H](C)CO)C(=O)c2cc(NS(=O)(=O)c3ccc(Cl)cc3)ccc2O1	?	–	–	96	–	–	–
C[C@@H]1CN([C@@H](C)CO)S(=O)(=O)c2ccc(-c3cccnc3)cc2O[C@H]1CN(C)CC1CC1	–	–	–	·	·	·	·
CC(C)C(=O)Nc1ccc2c(c1)C(=O)N(C)[C@H]1CC[C@@H](CC(=O)NCc3ccccc3)O[C@@H]1CO2	–	–	–	·	·	·	·
Cc1ccccc1S(=O)(=O)N1C[C@@H](O)COC[C@@H]2O[C@H](CC(=O)N3CCN(C)CC3)CC[C@H]21	?	–	·	–	–	–	–
